Source: ChEMBL document CHEMBL1961873, “Compounds: GSK PKIS; Assays: Nanosyn kinase panel” (2012)

What follows are molecules tested against Vascular endothelial growth factor receptor 1 (Homo sapiens) (UniProt P17948). Conditions: at 0.1 µM.
Sequence of Vascular endothelial growth factor receptor 1 (Homo sapiens) (P17948 whole entry): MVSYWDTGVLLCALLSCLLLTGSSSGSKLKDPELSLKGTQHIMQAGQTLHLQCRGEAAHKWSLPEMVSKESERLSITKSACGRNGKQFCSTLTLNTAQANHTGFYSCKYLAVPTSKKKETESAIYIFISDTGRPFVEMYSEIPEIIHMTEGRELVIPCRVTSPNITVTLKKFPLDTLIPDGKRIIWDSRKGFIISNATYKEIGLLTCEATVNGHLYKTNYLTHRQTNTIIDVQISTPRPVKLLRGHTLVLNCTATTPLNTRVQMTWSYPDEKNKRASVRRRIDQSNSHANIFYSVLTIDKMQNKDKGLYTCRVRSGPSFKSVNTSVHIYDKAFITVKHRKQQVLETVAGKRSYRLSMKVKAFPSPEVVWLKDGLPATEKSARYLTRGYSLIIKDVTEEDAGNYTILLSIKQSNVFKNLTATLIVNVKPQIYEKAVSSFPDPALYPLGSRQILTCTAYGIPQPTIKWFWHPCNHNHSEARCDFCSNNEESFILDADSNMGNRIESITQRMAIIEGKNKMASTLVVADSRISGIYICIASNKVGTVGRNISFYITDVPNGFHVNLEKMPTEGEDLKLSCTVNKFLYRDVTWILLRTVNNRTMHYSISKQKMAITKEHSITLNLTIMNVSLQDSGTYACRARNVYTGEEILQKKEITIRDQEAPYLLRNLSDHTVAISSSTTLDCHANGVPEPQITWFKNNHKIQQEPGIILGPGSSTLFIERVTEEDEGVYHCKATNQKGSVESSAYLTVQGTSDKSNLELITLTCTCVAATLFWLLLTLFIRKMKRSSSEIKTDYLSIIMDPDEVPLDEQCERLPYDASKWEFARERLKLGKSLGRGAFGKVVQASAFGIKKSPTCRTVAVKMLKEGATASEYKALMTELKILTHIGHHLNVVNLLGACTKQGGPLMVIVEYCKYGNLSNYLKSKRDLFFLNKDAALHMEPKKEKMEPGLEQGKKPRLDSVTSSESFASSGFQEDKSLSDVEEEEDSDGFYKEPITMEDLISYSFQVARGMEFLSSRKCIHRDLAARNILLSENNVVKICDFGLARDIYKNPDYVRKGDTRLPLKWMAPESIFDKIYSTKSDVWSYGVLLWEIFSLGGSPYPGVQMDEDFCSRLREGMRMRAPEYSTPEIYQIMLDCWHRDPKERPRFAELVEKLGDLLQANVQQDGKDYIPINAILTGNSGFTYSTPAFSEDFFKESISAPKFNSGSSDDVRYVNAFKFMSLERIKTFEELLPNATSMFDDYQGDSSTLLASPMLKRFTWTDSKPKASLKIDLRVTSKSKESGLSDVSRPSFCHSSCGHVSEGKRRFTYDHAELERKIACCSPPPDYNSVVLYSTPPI
Work on `Fc1ccc(-c2nn3ccccc3c2-c2ccncc2)cc1` yielded an inhibition of 1.98%.
With `NS(=O)(=O)c1ccc(N/N=C2\C(=O)Nc3ccc4ncccc4c32)cc1` the inhibition was 11%.
Work on `CCc1nn2ncccc2c1-c1ccnc(NC2CC2)n1` yielded an inhibition of 0.02%.
With `O=C(Nc1n[nH]c2cc(-c3ccc(F)cc3)ccc12)C1CC1` the inhibition was -0.63%.
With `CCCN1CCC(c2ccc(Nc3nc(Nc4cc(F)ccc4C(N)=O)c4cc[nH]c4n3)c(OC)c2)CC1` the inhibition was 0.21%.
In the case of `CCCN(CCS(C)(=O)=O)Cc1ccc(-c2ccc3ncnc(Nc4ccc(OCc5cccc(F)c5)c(Cl)c4)c3c2)o1`, the inhibition is reported as -1%.
For `CCn1cc(-c2ccnc3[nH]ccc23)c(-c2cccc(NC(=O)Nc3ccc(OCc4ccccc4)cc3)c2)n1`, the inhibition was -3.05%.
With `CC(C)COC(=O)c1ccc2c(c1)/C(=C/Nc1ccc(S(N)(=O)=O)cc1)C(=O)N2` the inhibition was 4.68%.
For `NS(=O)(=O)c1ccc(Nc2ncc(-c3ccccc3)o2)cc1`, the inhibition was 4.95%.
`Cc1ccc(O)cc1Nc1ccnc2cc(-c3ccccn3)ccc12` showed an inhibition of 82.1%.
Molecule `COc1cc2ncn(-c3cc(OCc4ccccc4C(F)(F)F)c(C(=O)N(C)C)s3)c2cc1OC` has an inhibition of -0.21%.
`COc1ccc(-c2nn3ncccc3c2-c2ccnc(Nc3ccc4c(c3)OCCO4)n2)cc1` showed an inhibition of 4.09%.
Molecule `COc1cccc(-n2ncc3c(N/N=C/c4ccc(F)cc4)ncnc32)c1` has an inhibition of 2.07%.
For `COc1cc(Nc2nccc(Nc3ccc4c(C)n[nH]c4c3)n2)cc(OC)c1OC`, the inhibition was 38.3%.
For `COc1ccc(-c2cc3c(N)ncnc3o2)cc1`, the inhibition was -0.2%.
For `Nc1ncc(-c2cccc(S(N)(=O)=O)c2)c2scc(-c3ccc(F)c(Cl)c3)c12`, the inhibition was 4.56%.
For `COC(=O)c1sc(-n2cnc3cc(OC)c(OC)cc32)cc1OCc1ccccc1C(F)(F)F`, the inhibition was 1.32%.
With `Clc1ccc(-c2nn3ncccc3c2-c2ccnc(Nc3ccccc3)n2)cc1` the inhibition was 4.39%.
In the case of `CC(=O)NCc1cccc(C#Cc2cncnc2Nc2ccc(OCc3cccc(F)c3)c(Cl)c2)c1`, the inhibition is reported as -0.55%.
For `COc1cc2c(cc1Nc1nc(Nc3ccsc3C(N)=O)c3cc[nH]c3n1)N(C(=O)CN(C)C)CCC2(C)C`, the inhibition was 1.44%.
For `Cc1cccc(Nc2ncc(-c3ccccc3)o2)c1`, the inhibition was 1.05%.
In the case of `CCn1c(-c2nonc2N)nc2cnc(Oc3cccc(NC(=O)c4ccc(N(C)C)cc4)c3)cc21`, the inhibition is reported as 2.13%.
`COc1ccc(-c2oc3ncnc(N)c3c2-c2ccc(NC(=O)Nc3cc(C(F)(F)F)ccc3F)cc2)cc1` showed an inhibition of 47.8%.
Work on `COc1cc(/C=N/Nc2ncnc3[nH]ncc23)ccc1O` yielded an inhibition of 2.92%.
`Fc1cccc(COc2ccc(Nc3ncnc4sc(-c5ccco5)cc34)cc2Cl)c1` was tested, and the inhibition was 2.39%.
In the case of `CN1CCC(n2cnc(-c3ccc(F)cc3)c2-c2ccnc(Nc3ccccc3)n2)CC1`, the inhibition is reported as 0.12%.
Molecule `CNC(=O)c1cccc(C#Cc2cncnc2Nc2ccc(OCc3cccc(F)c3)c(Cl)c2)c1` has an inhibition of 1.95%.
For `CCOc1ccc2c(-c3ccnc(Nc4cccc(C(F)(F)F)c4)n3)cnn2n1`, the inhibition was -0.98%.
Work on `CCN1CCC(CC(=O)Nc2n[nH]c3nnc(-c4cccc(F)c4F)cc23)CC1` yielded an inhibition of 0.64%.
`FC(F)(F)c1cccc(-c2nn3ncccc3c2-c2ccnc(Nc3ccc4c(c3)OCCO4)n2)c1` showed an inhibition of 0.57%.
`CN(C)CCOc1ccc(-c2nc(-c3ccncc3)c(-c3ccc4c(c3)CC/C4=N\O)[nH]2)cc1` gave an inhibition of 2.37%.
With `Cc1cccc2c1NC(=O)/C2=N\Nc1ccc(S(N)(=O)=O)cc1` the inhibition was -0.48%.
`COc1cccc(-c2c[nH]c3c(N/N=C/c4ccncc4)ncnc23)c1` showed an inhibition of 2.08%.
For `COc1ccc(-c2cc(-c3c[nH]nc3-c3ccccn3)ccn2)cc1`, the inhibition was 3.66%.

What follows are molecules tested against Vascular endothelial growth factor receptor 1 (Homo sapiens) (UniProt P17948). Conditions: at 1 µM.
`Fc1ccc(-c2nn3ccccc3c2-c2ccncc2)cc1` gave an inhibition of 2.63%.
Work on `NS(=O)(=O)c1ccc(N/N=C2\C(=O)Nc3ccc4ncccc4c32)cc1` yielded an inhibition of 59.6%.
For `CCc1nn2ncccc2c1-c1ccnc(NC2CC2)n1`, the inhibition was 2.1%.
`O=C(Nc1n[nH]c2cc(-c3ccc(F)cc3)ccc12)C1CC1` gave an inhibition of 0.79%.
Work on `CCCN1CCC(c2ccc(Nc3nc(Nc4cc(F)ccc4C(N)=O)c4cc[nH]c4n3)c(OC)c2)CC1` yielded an inhibition of 0.37%.
In the case of `CCCN(CCS(C)(=O)=O)Cc1ccc(-c2ccc3ncnc(Nc4ccc(OCc5cccc(F)c5)c(Cl)c4)c3c2)o1`, the inhibition is reported as 1.07%.
`CCn1cc(-c2ccnc3[nH]ccc23)c(-c2cccc(NC(=O)Nc3ccc(OCc4ccccc4)cc3)c2)n1` was tested, and the inhibition was 2.9%.
`CC(C)COC(=O)c1ccc2c(c1)/C(=C/Nc1ccc(S(N)(=O)=O)cc1)C(=O)N2` showed an inhibition of 39.4%.
`NS(=O)(=O)c1ccc(Nc2ncc(-c3ccccc3)o2)cc1` was tested, and the inhibition was 13.1%.
Work on `Cc1ccc(O)cc1Nc1ccnc2cc(-c3ccccn3)ccc12` yielded an inhibition of 95.7%.
In the case of `COc1cc2ncn(-c3cc(OCc4ccccc4C(F)(F)F)c(C(=O)N(C)C)s3)c2cc1OC`, the inhibition is reported as 6.59%.
Work on `COc1ccc(-c2nn3ncccc3c2-c2ccnc(Nc3ccc4c(c3)OCCO4)n2)cc1` yielded an inhibition of 26.8%.
`COc1cccc(-n2ncc3c(N/N=C/c4ccc(F)cc4)ncnc32)c1` gave an inhibition of 3.41%.
Work on `COc1cc(Nc2nccc(Nc3ccc4c(C)n[nH]c4c3)n2)cc(OC)c1OC` yielded an inhibition of 88%.
`COc1ccc(-c2cc3c(N)ncnc3o2)cc1` was tested, and the inhibition was 0.12%.
Work on `Nc1ncc(-c2cccc(S(N)(=O)=O)c2)c2scc(-c3ccc(F)c(Cl)c3)c12` yielded an inhibition of 14.9%.
In the case of `COC(=O)c1sc(-n2cnc3cc(OC)c(OC)cc32)cc1OCc1ccccc1C(F)(F)F`, the inhibition is reported as 9.57%.
In the case of `Clc1ccc(-c2nn3ncccc3c2-c2ccnc(Nc3ccccc3)n2)cc1`, the inhibition is reported as 14.6%.
For `CC(=O)NCc1cccc(C#Cc2cncnc2Nc2ccc(OCc3cccc(F)c3)c(Cl)c2)c1`, the inhibition was 0.27%.
With `COc1cc2c(cc1Nc1nc(Nc3ccsc3C(N)=O)c3cc[nH]c3n1)N(C(=O)CN(C)C)CCC2(C)C` the inhibition was 1.83%.
Molecule `Cc1cccc(Nc2ncc(-c3ccccc3)o2)c1` has an inhibition of 11%.
Molecule `CCn1c(-c2nonc2N)nc2cnc(Oc3cccc(NC(=O)c4ccc(N(C)C)cc4)c3)cc21` has an inhibition of 4.41%.
Molecule `COc1ccc(-c2oc3ncnc(N)c3c2-c2ccc(NC(=O)Nc3cc(C(F)(F)F)ccc3F)cc2)cc1` has an inhibition of 96.7%.
`COc1cc(/C=N/Nc2ncnc3[nH]ncc23)ccc1O` showed an inhibition of 10.6%.
Molecule `Fc1cccc(COc2ccc(Nc3ncnc4sc(-c5ccco5)cc34)cc2Cl)c1` has an inhibition of 2.46%.
For `CN1CCC(n2cnc(-c3ccc(F)cc3)c2-c2ccnc(Nc3ccccc3)n2)CC1`, the inhibition was 3.33%.
In the case of `CNC(=O)c1cccc(C#Cc2cncnc2Nc2ccc(OCc3cccc(F)c3)c(Cl)c2)c1`, the inhibition is reported as 1.32%.
In the case of `CCOc1ccc2c(-c3ccnc(Nc4cccc(C(F)(F)F)c4)n3)cnn2n1`, the inhibition is reported as 1.9%.
`CCN1CCC(CC(=O)Nc2n[nH]c3nnc(-c4cccc(F)c4F)cc23)CC1` showed an inhibition of -0.57%.
`FC(F)(F)c1cccc(-c2nn3ncccc3c2-c2ccnc(Nc3ccc4c(c3)OCCO4)n2)c1` gave an inhibition of 12%.
`CN(C)CCOc1ccc(-c2nc(-c3ccncc3)c(-c3ccc4c(c3)CC/C4=N\O)[nH]2)cc1` showed an inhibition of 2.95%.
`Cc1cccc2c1NC(=O)/C2=N\Nc1ccc(S(N)(=O)=O)cc1` gave an inhibition of -0.65%.
Molecule `COc1cccc(-c2c[nH]c3c(N/N=C/c4ccncc4)ncnc23)c1` has an inhibition of 18.4%.
In the case of `COc1ccc(-c2cc(-c3c[nH]nc3-c3ccccn3)ccn2)cc1`, the inhibition is reported as 8.02%.
